# Measured values taken from PubChem BioAssay (NCATS).
# “And” between values parts separate entries of the source, which are not always exact repeats. Equal values may be shown once. Inconclusive results are not listed. A number with no mark means an inactive call. The source made the active and inactive calls. Calls follow the shape of the dose curve; as a rule, active = well fitted curve in the direction sought with a large enough effect; inconclusive = small, poorly fitted or top-dose-only effect, or another doubt; inactive = no such curve, though single readings can be large; an effect the other way counts as inactive or inconclusive.
# How the values were obtained:
# [1] = Viability qHTS for spleen associated tyrosine kinase inhibitor (SYKi) naive MV4-11 cells (AID 1963823); also: nearly all actives have a fitted effect of over 40% in size
# In short: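 CellTiter-Glo luminescence, 10 min room-temperature incubation, gave viability. Cells: naive MV4-11 (500/well), treated 72 hr at 37 C, 5% CO2.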
# [2] = Cellular viability qHTS for adrenocortical cancer (ACC) cell line SW-13 (AID 1963989); conditions: SW-13 ACC cells viability, CellTiter-Glo, 48 h; activity (max response): active compounds read low; also: nearly all actives have a fitted effect of over 65% in size;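 as to activity (max response): cells grown in serum-free medium with ITS supplement; % is scaled to controls: 0 for no effect and ±100 for the full control effect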
# In short: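 Viability was read as CellTiter-Glo luminescence after 48 h compound treatment (up to 46 uM final) of SW-13 cells grown serum-free; titration curves were fit with a four-parameter logistic model to give IC50 and efficacy.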
# [3] = Quantitative highthroughput screen to assess conditional lethalithy of SEM cells grown in Human Plasma-Like Medium with dialyzed fetal bovine serum (HPLM+ds) (AID 1963882); also: nearly all actives have a fitted effect of over 35% in size; as to Viability: series mostly up to about 46 µM
# In short: (§1)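 Each medium arm—HPLM with 10% dialyzed FBS, or RPMI1640 with 5 mM glucose and 10% untreated or dialyzed FBS—was screened against an 11-point, 3-fold compound titration for 48 h at 37 °C, with CellTiter-Glo luminescence as endpoint.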
# [4] = Quantitative highthroughput screen to assess conditional lethalithy of SEM cells grown in RPMI1640 with unreated serum (RPMI+s) (AID 1963883); also: nearly all actives have a fitted effect of over 35% in size
# In short: as §1
# [5] = Quantitative highthroughput screen to assess conditional lethalithy of SEM cells grown in RPMI1640 with dialyzed fetal bovine serum (RPMI+ds) (AID 1963884); also: nearly all actives have a fitted effect of over 35% in size;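 as to Viability: series mostly up to about 46 µM; 100% = DMSO control wells and 0% = empty wells without cells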
# In short: as §1
# [6] = Cellular viability qHTS for adrenocortical cancer (ACC) cell line NCI-H295R (AID 1963990); also: nearly all actives have a fitted effect of over 60% in size
# In short: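 CellTiter-Glo ATP luminescence, read 48 h after compound addition, measured viability of NCI-H295R adrenocortical cells grown serum-free with ITS. Final concentrations spanned up to 46 uM. Data normalized to DMSO and doxorubicin, fitted for IC50 and maximal response.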
# [7] = Quantitative highthroughput screen to assess conditional lethalithy of P12 Ichikawa cells grown in Human Plasma-Like Medium with dialyzed fetal bovine serum (HPLM+ds) (AID 1963879); conditions: Potency: viability; also: nearly all actives have a fitted effect of over 35% in size
# In short: as §1
# [8] = Quantitative highthroughput screen to assess conditional lethalithy of P12 Ichikawa cells grown in RPMI1640 with dialyzed fetal bovine serum (RPMI+ds) (AID 1963880); conditions: Potency: P12-Ichikawa viability; also: nearly all actives have a fitted effect of over 35% in size;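 as to Viability: 100% = DMSO wells and 0% = empty wells on each plate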
# In short: as §1
# [9] = Quantitative highthroughput screen to assess conditional lethalithy of P12 Ichikawa cells grown in RPMI1640 with untreated serum (RPMI+s) (AID 1963881); conditions: Potency: viability; also: nearly all actives have a fitted effect of over 35% in size;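 as to Viability: series mostly up to about 46 µM; 100% = DMSO wells and 0% = empty wells without cells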
# In short: as §1
# [10] = Quantitative highthroughput screen to assess conditional lethalithy of NOMO1 cells grown in Human Plasma-Like Medium with dialyzed fetal bovine serum (HPLM+ds) (AID 1963878); also: nearly all actives have a fitted effect of over 35% in size
# In short: as §1
# Potency is read from the fitted curve at half-maximal effect.
smiles,measurement,setting,value
NC(N)=Nc1nc(CSCC/C(N)=N/S(N)(=O)=O)cs1,Potency,[1],inactive
same,activity (max response),[2],9.53%
NCCCC[C@H](NC(=O)[C@@H](NC(=O)[C@H](Cc1c[nH]c2ccccc12)NC(=O)[C@H](CCCCN)NC(=O)[C@H](CCCCN)NC(=O)[C@H](Cc1c[nH]c2ccccc12)NC(=O)[C@H](Cc1c[nH]c2ccccc12)NC(=O)[C@H](CCCCN)NC(=O)[C@@H](N)CCCCN)C(c1ccccc1)c1ccccc1)C(N)=O,Potency,[1],8.33 µM (active)
same,Potency,[2],31600 nM (active)
Cc1ccc(Nc2nccc(N(C)c3ccc4c(C)n(C)nc4c3)n2)cc1S(N)(=O)=O,Potency,[1],0.742 µM (active)
same,Potency,[3],16600 nM (active)
same,Potency,[4],14800 nM (active)
same,Potency,[5],14800 nM (active)
same,activity (max response),[2],-20.1%
same,Potency,[6],inactive
Clc1ccc2c(c1)Nc1ccccc1S2,Potency,[1],inactive
same,activity (max response),[2],-11.9%
CCc1cccc(CC)c1NC(=O)N1Cc2[nH]nc(NC(=O)c3ccc(N4CCN(C)CC4)cc3)c2C1,Potency,[1],1.46 µM (active) and 1.66 µM (active)
same,Potency,[7],1870 nM (active)
same,Potency,[3],4180 nM (active)
same,Potency,[4],1660 nM (active)
same,Potency,[5],1660 nM (active)
Cc1nc2c(-c3cnc(N)nc3)nc(N3CCOCC3)nc2n1C(C)C,Potency,[1],0.209 µM (active)
same,Potency,[7],2.9 nM (active)
same,Potency,[8],23.4 nM (active)
same,Potency,[9],18.6 nM (active)
same,Potency,[6],562 nM (active)
O=C1c2ccccc2S(=O)(=O)N1CCCCN1CCN(c2ncccn2)CC1,Potency,[1],inactive
same,activity (max response),[2],-8.3%
CC(=O)OC[C@@H]1O[C@@H](n2ccc(=O)[nH]c2=O)[C@H](OC(C)=O)[C@H]1OC(C)=O,Potency,[1],inactive
same,Potency,[8],inactive
same,Potency,[9],inactive
same,Potency,[3],inactive
same,Potency,[5],inactive
same,activity (max response),[2],-1.19%
same,Potency,[6],inactive
CNC(=O)c1c(-c2ccc(F)cc2)oc2cc(N(CCO)S(C)(=O)=O)c(C3CC3)cc12,Potency,[1],inactive
same,Potency,[10],8330 nM (active)
same,Potency,[8],5900 nM (active)
same,Potency,[9],6620 nM (active)
same,Potency,[3],1320 nM (active)
same,Potency,[5],264 nM (active)
same,activity (max response),[2],-0.986%
same,Potency,[6],inactive
O=S(=O)(O)c1ccc2cc(N=Nc3cc(S(=O)(=O)O)c4cccnc4c3O)ccc2c1,Potency,[1],inactive
same,activity (max response),[2],-15.7%
CC(C)(C)C(=O)N1N=CC[C@H]1c1ccccc1,Potency,[1],2.35 µM (active)
same,activity (max response),[2],3.19%
